This is an account of results in PubChem BioAssay (EPA / NIEHS).

Calls of active or inactive are those of the source. Rule for the calls: active = hit-call score of the fitted dose curve at least 0.9, where 1 is the maximum; inactive = score below 0.9.

Assay [1] can be described thus: ATG_E_Box_CIS: Attagene CIS-FACTORIAL HepG2 Assay for human Enhancer Box (E-box) (AID 2282936). The note with it: HepG2 E-box cis-reporter transcription, actives raise or lower the signal. The method in brief:
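Endogenous transcription factor activity was sensed in human HepG2 liver cells through transfected cis-promoter reporter units. After 24 h of dosing, total RNA was reverse-transcribed and reporter cDNA resolved by capillary electrophoresis.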

Assay [2] can be described thus: ATG_M_61_CIS: Attagene CIS-FACTORIAL HepG2 Assay for M61 Transcription Factor (Internal Marker) (AID 2282937). Conditions: HepG2 Attagene CIS-FACTORIAL M61 internal marker reporter; actives raise or lower the signal. In outline:
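Background-control endpoint: HepG2 cells with cis-regulated reporter constructs, 24 h exposure, reporter mRNA detected via fluorescent primer extension and capillary electrophoresis; values from bidirectional fitting with DMSO baseline.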

The nature of assay [3]: ATG_EGR_CIS: Attagene CIS-FACTORIAL HepG2 Assay for human Early Growth Response 1 (EGR1) (AID 2282938). The note with it: HepG2 Attagene CIS-FACTORIAL EGR reporter mRNA; actives raise or lower the signal. The method in brief: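 Endpoint derived by bidirectional fitting versus DMSO vehicle. Method: cis-promoter reporter units transfected into HepG2, 24 h dosing, RNA isolation, RT-PCR with 6-FAM primer extension and HpaI digestion, then capillary electrophoresis fluorescence detection.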

The nature of assay [4]: ATG_M_19_CIS: Attagene CIS-FACTORIAL HepG2 Assay for M19 Transcription Factor (Internal Marker) (AID 2282939). The note with it: HepG2 Attagene CIS-FACTORIAL M19 internal marker reporter; actives raise or lower the signal. The method in brief: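 Internal marker readout, fitted in both directions against DMSO, from HepG2 cells carrying transfected cis-element reporter constructs; RT-PCR and capillary electrophoresis of reporter mRNA after 24 h exposure.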

Assay [5] can be described thus: ATG_Ets_CIS: Attagene CIS-FACTORIAL HepG2 Assay for human Erythroblast Transformation Specific (ETS) (AID 2282941). The note with it: HepG2 ETS cis-reporter transcription; AC50: actives raise or lower the signal unless noted; outcome: actives raise or lower the signal unless noted. In outline:
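RT-PCR/capillary electrophoresis fluorescence read-out of reporter mRNA; HepG2 transient multi-reporter transfection; 24 h compound exposure; gain or loss of signal fitted bidirectionally relative to DMSO.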

Assay [6] has as its target Hepatocyte nuclear factor 3-beta (Homo sapiens) (UniProt Q9Y261). As to the kind of experiment: ATG_FoxA2_CIS: Attagene CIS-FACTORIAL HepG2 Assay for human Forkhead box A2 (FOXA2) (AID 2282942). The note with it: HepG2 cis-reporter transcription factor activity, 24 h; actives raise or lower the signal. The method in brief:
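Measured: reporter mRNA induction or loss in HepG2 transiently carrying multiple cis-regulated reporter units, 24 h after dosing. Quantified by RT-PCR plus capillary electrophoresis, normalised to DMSO.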

Assay [7] in a line: ATG_FoxO_CIS: Attagene CIS-FACTORIAL HepG2 Assay for human Forkhead box O (FoxO) (AID 2282943). The note with it: HepG2 Attagene cis-reporter, FoxO element, mRNA; actives raise or lower the signal. The method in brief:
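Values reflect reporter mRNA induction or loss in HepG2 cells 24 h post-dosing, fitted bidirectionally with DMSO as negative control and baseline. Detection used RT-PCR and fluorescence capillary electrophoresis.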

The nature of assay [8]: ATG_GATA_CIS: Attagene CIS-FACTORIAL HepG2 Assay for human GATA Binding Protein (AID 2282944). Conditions: HepG2 GATA cis-element reporter, Attagene multiplex mRNA; actives raise or lower the signal. The method in brief: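 Reporter transcripts from a GATA cis-regulated unit, among multiplexed reporters in transfected HepG2 cells, were measured by RT-PCR with capillary electrophoresis after 24 h dosing. Induction or loss scored relative to DMSO.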

Assay [9] in a line: ATG_GLI_CIS: Attagene CIS-FACTORIAL HepG2 Assay for human Zinc Finger Protein GLI1 (AID 2282945). Conditions: HepG2, Attagene cis-factorial reporter mRNA, GLI element; actives raise or lower the signal. In outline: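 HepG2 cells transiently transfected with cis-promoter multiplexed reporter units report endogenous transcription factor activity. After 24 h chemical exposure, reporter mRNA was quantified by RT-PCR, 6-FAM labelling, HpaI digestion and capillary electrophoresis, with bidirectional fitting against DMSO.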

For assay [10], the target named is Bile acid receptor (Homo sapiens) (UniProt Q96RI1). In words: ATG_IR1_CIS: Attagene CIS-FACTORIAL HepG2 Assay for human Nuclear Receptor Subfamily 1 Group H Member 4 (NR1H4), IR1 submotif (AID 2282946). The note with it: IR1 reporter transcription, actives raise or lower the signal. The method in brief: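 Readout: reporter transcript levels by RT-PCR with fluorescent capillary electrophoresis, from HepG2 cells transiently transfected with multiplexed cis-regulated reporters and dosed 24 h. Gain- or loss-of-signal fitted versus DMSO negative control.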

Assay [11] in a line: ATG_GRE_CIS: Attagene CIS-FACTORIAL HepG2 Assay for human Glucocorticoid Response Elements (GRE) (AID 2282947). The note with it: HepG2 GRE cis-reporter, Attagene multiplex mRNA; AC50: actives raise or lower the signal unless noted; outcome: actives raise or lower the signal unless noted. The method in brief: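 Cells (HepG2) bearing transfected cis-promoter reporter transcription units were treated with chemical for 24 hours. Reporter mRNA was measured via RT-PCR with capillary electrophoresis, and activity was fitted in both directions relative to DMSO.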

Assay [12] can be described thus: ATG_ISRE_CIS: Attagene CIS-FACTORIAL HepG2 Assay for human Interferon Regulatory Factor 1 (IRF1) binding to an Interferon-Stimulated Response Element (ISRE) (AID 2282948). The note with it: HepG2 ISRE cis-reporter (Attagene), mRNA transcription readout; actives raise or lower the signal. In outline: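 Read-out: fluorescent RT-PCR products resolved by capillary electrophoresis, reporting endogenous transcription factor activity via ISRE-driven reporter mRNA in transfected HepG2 cells dosed for 24 h; gain or loss fitted relative to DMSO.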

A short description of assay [13]: ATG_M_32_CIS: Attagene CIS-FACTORIAL HepG2 Assay for M32 Transcription Factor (Internal Marker) (AID 2282949).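 Note: background control marker of the multiplexed CIS panel rather than a real target.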 The note with it: HepG2 Attagene cis-factorial M32 reporter, mRNA; actives raise or lower the signal. In outline:
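HepG2 transfectants (cis-regulated reporter transcription units) dosed 24 h. Reporter mRNA by RT-PCR plus CE, analysed as gain or loss relative to DMSO.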

Assay [14] is described as follows: ATG_M_06_CIS: Attagene CIS-FACTORIAL HepG2 Assay for M06 Transcription Factor (Internal Marker) (AID 2282950). The note with it: HepG2 Attagene CIS-FACTORIAL M06 internal marker reporter; actives raise or lower the signal. In outline: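 Serves as a background control readout. Transfected HepG2 exposed to compounds for 24 h, then reporter transcripts quantified by fluorescent RT-PCR and capillary electrophoresis. Both directions fitted against DMSO baseline.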

Assay [15] addresses Hypoxia-inducible factor 1-alpha (Homo sapiens) (UniProt Q16665). In words: ATG_HIF1a_CIS: Attagene CIS-FACTORIAL HepG2 Assay for human Hypoxia Inducible Factor 1 (HIF1A) (AID 2282951). Conditions: HepG2 Attagene cis-factorial HIF1a reporter transcription; actives raise or lower the signal. In outline: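 Dosed 24 h, transfected HepG2 cells yielded total RNA whose reporter transcripts were RT-PCR-amplified and sized by capillary electrophoresis using fluorescent labelling; DMSO defined baseline, with gain and loss of signal both fitted.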

The target of assay [16] is Hepatocyte nuclear factor 6 (Homo sapiens) (UniProt Q9UBC0). As to the kind of experiment: ATG_HNF6_CIS: Attagene CIS-FACTORIAL HepG2 Assay for human Hepatocyte Nuclear Factor 6 (HNF6) (AID 2282952). The note with it: HepG2 Attagene cis-factorial HNF6 reporter transcription; actives raise or lower the signal. In outline: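 Using cis-element reporters in HepG2 liver cells, the assay tracks endogenous factor-driven transcription 24 h post-dosing. Signal comes from 6-FAM-labelled, HpaI-digested RT-PCR fragments, with gain or loss scored against DMSO.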

Assay [17] concerns the target Heat shock factor protein 1 (Homo sapiens) (UniProt Q00613). In words: ATG_HSE_CIS: Attagene CIS-FACTORIAL HepG2 Assay for human Heat Shock Transcription Factor 1 (HSE) (AID 2282953). Conditions: HepG2 HSE cis-reporter, Attagene RNA transcription; actives raise or lower the signal. In outline:
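Endogenous transcription factor activity in transiently transfected HepG2, read as reporter mRNA by RT-PCR with fluorescent capillary electrophoresis after 24 h. Gain or loss of signal fitted versus DMSO baseline.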

A short description of assay [18]: ATG_MRE_CIS: Attagene CIS-FACTORIAL HepG2 Assay for human Metal Responsive Element (MRE) (AID 2282954). The note with it: HepG2 MRE cis-reporter transcription, Attagene multiplex; actives raise or lower the signal. In outline:
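Cells were transfected with cis-promoter reporter transcription units, then dosed for 24 h. RNA was reverse-transcribed, amplified, fluorescently labelled and resolved by capillary electrophoresis, and activity was fitted in both directions relative to DMSO.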

Assay [19] is described as follows: ATG_PBREM_CIS: Attagene CIS-FACTORIAL HepG2 Assay for human Phenobarbital-responsive Enhancer Module (PBREM) (AID 2282955). The note with it: HepG2 PBREM cis-reporter, Attagene multiplexed transcription; actives raise or lower the signal. The method in brief:
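Transfected liver-derived HepG2 cells exposed 24 h; PBREM reporter transcript quantified via RT-PCR and capillary electrophoresis, with activity in either direction referenced to DMSO.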

Assay [20] can be described thus: ATG_ERE_CIS: Attagene CIS-FACTORIAL HepG2 Assay for Estrogen Response Element (ERE) (AID 2282940). The note with it: HepG2 ERE cis-reporter, Attagene RNA transcript; actives raise or lower the signal. In outline: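 After 24 h compound treatment, RNA from transfected HepG2 cells was reverse-transcribed, reporter cDNA PCR-amplified, FAM-labelled, HpaI-cut and resolved by capillary electrophoresis. ERE-driven cis reporter transcripts reflect endogenous factors; gain or loss scored against DMSO.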

Sequence of Hepatocyte nuclear factor 6 (Homo sapiens) (Q9UBC0 whole entry, looked up, the tested form may be a part): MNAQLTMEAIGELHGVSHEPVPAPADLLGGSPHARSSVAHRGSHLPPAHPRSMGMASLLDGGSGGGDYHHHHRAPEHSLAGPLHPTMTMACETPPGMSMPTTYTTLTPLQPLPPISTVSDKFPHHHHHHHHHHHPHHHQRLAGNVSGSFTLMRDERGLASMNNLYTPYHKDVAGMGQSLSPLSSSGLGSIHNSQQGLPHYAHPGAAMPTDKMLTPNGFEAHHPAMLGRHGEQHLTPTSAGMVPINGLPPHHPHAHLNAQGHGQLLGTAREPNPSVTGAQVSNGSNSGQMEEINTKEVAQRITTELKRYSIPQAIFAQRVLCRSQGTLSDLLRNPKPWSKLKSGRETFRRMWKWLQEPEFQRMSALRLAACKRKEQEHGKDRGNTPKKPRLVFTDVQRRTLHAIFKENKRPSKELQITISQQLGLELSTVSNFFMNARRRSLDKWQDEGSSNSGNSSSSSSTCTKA
Sequence of Hypoxia-inducible factor 1-alpha (Homo sapiens) (Q16665 whole entry, looked up): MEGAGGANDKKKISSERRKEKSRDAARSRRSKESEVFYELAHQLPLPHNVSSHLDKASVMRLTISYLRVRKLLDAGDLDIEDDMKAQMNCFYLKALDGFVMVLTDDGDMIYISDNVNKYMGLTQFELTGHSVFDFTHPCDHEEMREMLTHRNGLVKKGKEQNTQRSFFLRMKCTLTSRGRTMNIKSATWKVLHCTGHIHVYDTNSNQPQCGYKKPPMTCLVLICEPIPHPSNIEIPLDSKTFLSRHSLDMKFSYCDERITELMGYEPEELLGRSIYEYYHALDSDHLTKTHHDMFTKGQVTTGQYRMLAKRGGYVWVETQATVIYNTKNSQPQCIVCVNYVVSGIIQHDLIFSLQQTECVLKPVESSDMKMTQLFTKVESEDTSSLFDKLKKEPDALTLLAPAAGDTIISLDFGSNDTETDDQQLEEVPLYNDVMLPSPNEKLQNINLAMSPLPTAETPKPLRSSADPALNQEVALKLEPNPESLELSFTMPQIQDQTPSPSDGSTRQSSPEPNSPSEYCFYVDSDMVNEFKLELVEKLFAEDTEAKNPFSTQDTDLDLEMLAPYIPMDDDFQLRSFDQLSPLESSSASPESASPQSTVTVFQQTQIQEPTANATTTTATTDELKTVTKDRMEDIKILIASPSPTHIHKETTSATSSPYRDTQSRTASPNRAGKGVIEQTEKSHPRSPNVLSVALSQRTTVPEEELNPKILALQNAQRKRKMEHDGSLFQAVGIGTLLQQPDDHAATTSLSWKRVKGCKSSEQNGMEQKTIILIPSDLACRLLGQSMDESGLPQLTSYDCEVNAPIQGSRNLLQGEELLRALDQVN
Sequence of Heat shock factor protein 1 (Homo sapiens) (Q00613 whole entry, looked up): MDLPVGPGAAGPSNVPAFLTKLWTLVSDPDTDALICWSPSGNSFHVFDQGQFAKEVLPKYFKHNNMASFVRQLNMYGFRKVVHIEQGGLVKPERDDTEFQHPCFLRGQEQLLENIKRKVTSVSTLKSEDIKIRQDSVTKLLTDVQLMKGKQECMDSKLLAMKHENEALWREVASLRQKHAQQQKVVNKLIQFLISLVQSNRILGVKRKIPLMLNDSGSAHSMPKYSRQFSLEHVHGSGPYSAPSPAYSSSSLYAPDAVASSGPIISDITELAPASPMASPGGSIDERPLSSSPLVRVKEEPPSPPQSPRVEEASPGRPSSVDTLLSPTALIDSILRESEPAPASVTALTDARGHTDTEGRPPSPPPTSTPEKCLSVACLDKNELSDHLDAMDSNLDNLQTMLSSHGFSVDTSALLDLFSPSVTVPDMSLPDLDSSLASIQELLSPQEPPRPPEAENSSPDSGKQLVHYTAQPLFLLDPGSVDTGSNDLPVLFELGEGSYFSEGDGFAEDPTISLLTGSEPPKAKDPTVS
Sequence of Hepatocyte nuclear factor 3-beta (Homo sapiens) (Q9Y261 whole entry, looked up): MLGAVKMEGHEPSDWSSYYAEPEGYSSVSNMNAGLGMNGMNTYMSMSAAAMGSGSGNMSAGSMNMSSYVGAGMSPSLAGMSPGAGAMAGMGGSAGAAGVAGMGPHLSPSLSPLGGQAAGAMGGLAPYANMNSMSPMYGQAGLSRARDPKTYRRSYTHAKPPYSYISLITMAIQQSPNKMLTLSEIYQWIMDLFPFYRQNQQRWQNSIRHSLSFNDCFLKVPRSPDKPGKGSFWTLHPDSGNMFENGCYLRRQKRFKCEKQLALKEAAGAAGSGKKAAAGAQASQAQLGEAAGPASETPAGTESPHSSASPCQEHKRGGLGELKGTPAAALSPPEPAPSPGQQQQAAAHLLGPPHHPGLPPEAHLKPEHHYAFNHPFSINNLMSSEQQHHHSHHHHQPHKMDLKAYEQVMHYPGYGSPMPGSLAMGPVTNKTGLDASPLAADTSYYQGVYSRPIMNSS
Sequence of Bile acid receptor (Homo sapiens) (Q96RI1 whole entry, looked up): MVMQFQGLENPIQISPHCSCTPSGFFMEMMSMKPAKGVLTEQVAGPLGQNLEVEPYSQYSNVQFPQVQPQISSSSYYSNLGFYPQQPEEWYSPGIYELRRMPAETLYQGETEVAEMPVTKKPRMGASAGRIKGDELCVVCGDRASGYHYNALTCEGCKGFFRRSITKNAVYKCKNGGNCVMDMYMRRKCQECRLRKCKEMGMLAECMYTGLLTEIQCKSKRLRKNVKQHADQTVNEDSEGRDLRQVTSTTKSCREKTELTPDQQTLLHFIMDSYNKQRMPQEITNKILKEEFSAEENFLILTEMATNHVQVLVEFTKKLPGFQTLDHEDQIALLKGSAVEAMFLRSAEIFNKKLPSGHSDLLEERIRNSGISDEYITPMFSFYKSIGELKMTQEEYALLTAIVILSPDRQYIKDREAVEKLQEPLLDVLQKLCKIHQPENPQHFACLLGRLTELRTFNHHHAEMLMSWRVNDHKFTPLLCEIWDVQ

Consider `CC1CNCC(C)O1` (stereo not given), for which the outcome in assay [1], in [2], in [3], in assay [4], in [5] and in [6] was inactive. In addition, the compound was called inactive in [7], in [8], in [9], in [10], in [11] and in assay [12]. Moreover, the call in assay [13], in assay [14], in assay [15], in [16], in [17] and in assay [18] was inactive. Moreover, the outcome in [19] was inactive.

Broadly, the AC50 is the concentration giving half of the maximal activity seen. In the case of `OCC(F)(F)C(F)(F)C(F)(F)C(F)(F)C(F)(F)C(F)(F)C(F)(F)C(F)(F)C(F)(F)C(F)(F)C(F)(F)F`, the result in assay [1], in assay [2], in assay [3], in assay [4], in assay [5] and in [6] was inactive. For the same compound, the result in assay [7], in [8], in assay [10], in [11], in assay [13] and in [14] was inactive. For the same compound, the compound was called inactive in assay [15], in assay [16], in assay [17] and in [19]. Besides, the concentration at half-maximal activity (AC50) in assay [20] was 72.3 µM (active).

As to `COc1ccccc1NC(=O)c1cc2ccccc2cc1O`, the concentration at half-maximal activity (AC50) is 26.7 µM (active) in assay [1]; 52.9 µM (active) in assay [3]; 46.5 µM (active) in assay [5]; 100 µM (active) in assay [7]; 41.1 µM (active) in assay [8]; 60.7 µM (active) in assay [9]. The AC50 was 68.8 µM (active) in assay [10]; 100 µM (active) in [11]; 82.7 µM (active) in [12]; 22.7 µM (active) in assay [15]; 137 µM (active) in assay [16]; 57.3 µM (active) in assay [17]. In addition, the concentration at half-maximal activity (AC50) in assay [18] was 23.3 µM (active); in assay [19] it was 6.07 µM (active). For the same compound, the compound was classed as inactive in [2], in assay [4], in assay [6], in assay [13] and in [14].
